Test results published in PubChem BioAssay (NCATS).
Records with an inconclusive call do not appear. The source made the active and inactive calls. Unless noted, calls follow the shape of the dose curve; as a rule, active = well fitted curve in either direction with a large enough effect (not every such curve was filed as active); inconclusive = small, poorly fitted or top-dose-only effect, or another doubt; inactive = flat fitted curve, though single readings scatter.

Columns and labels:
[1] = biological target: Lysosomal acid glucosylceramidase (Homo sapiens) (UniProt P04062); experiment: Glucocerebrosidase-p2 (AID 348; in the data active = potency below about 10 µM; also: potency is read from the fitted curve at half-maximal effect); settings: purified GBA, blue fluorogenic substrate, 40 min
Chain of Lysosomal acid glucosylceramidase (Homo sapiens) (P04062 whole entry, looked up): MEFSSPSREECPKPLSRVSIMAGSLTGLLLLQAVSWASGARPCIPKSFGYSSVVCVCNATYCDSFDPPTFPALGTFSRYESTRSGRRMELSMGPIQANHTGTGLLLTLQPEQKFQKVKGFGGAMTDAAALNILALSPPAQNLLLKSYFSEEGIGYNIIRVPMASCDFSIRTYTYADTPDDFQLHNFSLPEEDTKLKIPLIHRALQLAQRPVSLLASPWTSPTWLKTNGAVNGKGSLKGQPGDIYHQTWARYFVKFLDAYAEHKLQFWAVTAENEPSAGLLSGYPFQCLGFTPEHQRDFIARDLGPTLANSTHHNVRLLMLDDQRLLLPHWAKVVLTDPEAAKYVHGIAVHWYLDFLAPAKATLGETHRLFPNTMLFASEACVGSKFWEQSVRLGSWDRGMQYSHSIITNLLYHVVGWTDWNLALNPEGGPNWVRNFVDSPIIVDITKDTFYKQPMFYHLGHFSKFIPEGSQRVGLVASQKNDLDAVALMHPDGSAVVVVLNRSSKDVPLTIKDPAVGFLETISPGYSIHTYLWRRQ
Method in brief: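 Normal human glucocerebrosidase (0.2 nM) with blue fluorogenic substrate (80 uM final) in citrate/phosphate pH 5.9 with 10mM sodium taurocholate, 0.01% tween-20; 40 min RT, NaOH/glycine stop; fluorescence Ex 365/Em 440; AC50 from a titration from 0.6 nM upwards.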

[2] = AP1 Signaling Pathway (AID 357); settings: ME-180 AP-1-bla reporter, EGF-induced, beta-lactamase ratio, 5 h; at 7.69 µM (top of the series) unless noted;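 also: ME-180 reporter cells stimulated with EGF at its EC50 level; % is scaled to controls: 0 for no effect and ±100 for the full control effect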
Method in brief: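 First, ME-180 AP-1-bla cells were cultured overnight at 37 °C in low-serum Opti-MEM. Next, titrated compounds with EC50 EGF were incubated 5 hours. Finally, CCF4 was added for 2.5 hours and the 460/530 nm ratio recorded.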

[3] = biological target: Cytochrome P450 1A2 (Homo sapiens) (UniProt P05177); experiment: p450-cyp1a2 (AID 410; calls by dose curve; also: potency is read from the fitted curve at half-maximal effect;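 as to activity change, negative = inhibition: -100% = full effect of reference inhibitor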); settings: recombinant CYP1A2, luciferin-ME demethylation, luminescence; series mostly up to 57 µM
Chain of Cytochrome P450 1A2 (Homo sapiens) (P05177 whole entry, looked up): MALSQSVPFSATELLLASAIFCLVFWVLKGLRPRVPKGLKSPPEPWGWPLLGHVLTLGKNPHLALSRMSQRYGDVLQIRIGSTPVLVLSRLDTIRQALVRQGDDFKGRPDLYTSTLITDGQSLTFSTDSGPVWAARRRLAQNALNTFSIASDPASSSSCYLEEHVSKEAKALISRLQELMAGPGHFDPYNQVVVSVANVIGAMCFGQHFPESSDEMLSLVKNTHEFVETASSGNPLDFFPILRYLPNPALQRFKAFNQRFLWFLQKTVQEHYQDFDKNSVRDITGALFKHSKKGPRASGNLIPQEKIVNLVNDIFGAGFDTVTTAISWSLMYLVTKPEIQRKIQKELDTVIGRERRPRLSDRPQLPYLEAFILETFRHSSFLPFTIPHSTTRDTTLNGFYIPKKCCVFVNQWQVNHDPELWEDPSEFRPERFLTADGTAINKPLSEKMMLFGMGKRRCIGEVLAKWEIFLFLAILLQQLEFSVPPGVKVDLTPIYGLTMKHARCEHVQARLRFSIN
Method in brief: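 Read-out is luminescence from luciferin produced by CYP1A2 demethylation of Luciferin-ME (100uM, at Km). Detection reagent stopped the 60 min NADPH-dependent reaction; signals were normalized to 57 uM furafylline.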

[4] = NFAT Signaling Pathway (AID 444); settings: Jurkat NFAT-bla M1, carbachol, beta-lactamase ratio, 5 h; at 7.69 µM (top of the series) unless noted;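 also: carbachol stimulus at about its EC50 of 1 µM final; % is scaled to controls: 0 for no effect and ±100 for the full control effect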
Method in brief: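 Jurkat cells with NFAT-driven β-lactamase reporter and co-expressed M1 receptor, stimulated with carbachol (final 1 uM, ~EC50), compound titration, 5 h at 37 °C. CCF4 loaded 1 h at RT; 460/530 nm ratio gave %activity and AC50.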

[5] = biological target: Glucocorticoid receptor (Homo sapiens) (UniProt P04150); experiment: GR-EFC Redistribution (AID 451; calls by dose curve; also: potency is read from the fitted curve at half-maximal effect); settings: CHO-K1 GR-EFC translocation, beta-gal luminescence, 2 h
Chain of Glucocorticoid receptor (Homo sapiens) (P04150 whole entry, looked up, the tested form may be a part): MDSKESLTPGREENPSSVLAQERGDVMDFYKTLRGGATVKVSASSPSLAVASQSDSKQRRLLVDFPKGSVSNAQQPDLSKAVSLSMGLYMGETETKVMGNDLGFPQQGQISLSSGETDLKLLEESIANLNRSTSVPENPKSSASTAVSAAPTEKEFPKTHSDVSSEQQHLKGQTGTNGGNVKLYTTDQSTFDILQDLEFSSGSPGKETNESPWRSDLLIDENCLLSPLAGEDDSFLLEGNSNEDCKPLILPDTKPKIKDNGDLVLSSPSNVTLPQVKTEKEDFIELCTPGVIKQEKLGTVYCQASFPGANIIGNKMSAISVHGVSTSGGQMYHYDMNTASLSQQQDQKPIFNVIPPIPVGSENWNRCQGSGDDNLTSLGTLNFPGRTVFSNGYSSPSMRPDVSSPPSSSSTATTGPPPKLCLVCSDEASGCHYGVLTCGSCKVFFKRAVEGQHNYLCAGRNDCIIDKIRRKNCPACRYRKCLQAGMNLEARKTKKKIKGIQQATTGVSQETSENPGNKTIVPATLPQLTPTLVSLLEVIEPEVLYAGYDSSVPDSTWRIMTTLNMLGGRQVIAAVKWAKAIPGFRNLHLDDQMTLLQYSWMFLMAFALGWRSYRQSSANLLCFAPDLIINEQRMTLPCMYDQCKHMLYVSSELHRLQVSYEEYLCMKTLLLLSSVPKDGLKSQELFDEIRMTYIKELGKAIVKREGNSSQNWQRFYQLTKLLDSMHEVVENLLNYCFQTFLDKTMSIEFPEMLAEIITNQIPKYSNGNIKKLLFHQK
Method in brief: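 CHO-K1 cells expressing nuclear EA and GR-ED fragments of b-gal; compounds titrated up to 46 uM final, 2 h at 37 C. GR nuclear translocation read as complemented b-gal luminescence after 1 h RT detection.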

[6] = biological target: 3',5'-cyclic-AMP phosphodiesterase 4B (Homo sapiens) (UniProt Q07343); experiment: qHTS Assay for Inhibitors of PDE-IV (AID 607; active = well fitted activation curve with a large enough effect in the main read-out, with a control signal flat, not every such curve was filed as active; also: % of control where 0% means no effect); settings: HEK293 ACTOne CNG channel cells, membrane potential fluorescence; series mostly up to 22.9 µM
Chain of 3',5'-cyclic-AMP phosphodiesterase 4B (Homo sapiens) (Q07343 whole entry, looked up): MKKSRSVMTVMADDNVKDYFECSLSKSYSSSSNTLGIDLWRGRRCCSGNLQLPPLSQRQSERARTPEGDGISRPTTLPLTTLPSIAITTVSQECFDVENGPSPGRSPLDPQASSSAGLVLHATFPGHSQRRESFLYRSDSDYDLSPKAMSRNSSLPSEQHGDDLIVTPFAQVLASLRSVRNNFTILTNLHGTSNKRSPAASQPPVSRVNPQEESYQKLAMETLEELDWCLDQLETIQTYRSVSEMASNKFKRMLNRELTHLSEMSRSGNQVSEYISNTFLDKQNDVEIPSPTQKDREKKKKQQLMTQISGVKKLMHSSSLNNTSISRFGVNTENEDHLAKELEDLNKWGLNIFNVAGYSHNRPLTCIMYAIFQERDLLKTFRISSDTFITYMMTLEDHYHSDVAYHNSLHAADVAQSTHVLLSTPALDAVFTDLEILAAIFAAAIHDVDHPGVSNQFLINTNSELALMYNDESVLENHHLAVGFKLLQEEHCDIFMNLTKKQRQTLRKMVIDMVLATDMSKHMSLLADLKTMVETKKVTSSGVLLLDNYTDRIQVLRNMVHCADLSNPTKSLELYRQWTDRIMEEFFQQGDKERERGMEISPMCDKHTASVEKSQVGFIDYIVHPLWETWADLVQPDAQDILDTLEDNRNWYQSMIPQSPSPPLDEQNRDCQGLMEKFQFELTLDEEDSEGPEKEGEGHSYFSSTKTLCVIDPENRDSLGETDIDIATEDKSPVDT
Method in brief: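 Live HEK293 cells with a modified cyclic nucleotide-gated (CNG) channel report intracellular cAMP via membrane-potential dye fluorescence (ex 535/em 590 nm). Endogenous PDE-IV was targeted. Compounds were tested at up to 22.9 uM final; RO 20-1724 100 uM served as control.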

[7] = biological target: Cytochrome P450 3A4 (Homo sapiens) (UniProt P08684); experiment: qHTS Assay for Activators of Cytochrome P450 3A4 (AID 885; active = well fitted curve in the direction sought with a large enough effect; an effect the other way counts as inactive or inconclusive; also: nearly all actives have a fitted effect of over 65% in size); settings: recombinant CYP3A4, Luciferin-PPXE luminescence, 60 min; series mostly up to 57.1 µM
Chain of Cytochrome P450 3A4 (Homo sapiens) (P08684 whole entry, looked up): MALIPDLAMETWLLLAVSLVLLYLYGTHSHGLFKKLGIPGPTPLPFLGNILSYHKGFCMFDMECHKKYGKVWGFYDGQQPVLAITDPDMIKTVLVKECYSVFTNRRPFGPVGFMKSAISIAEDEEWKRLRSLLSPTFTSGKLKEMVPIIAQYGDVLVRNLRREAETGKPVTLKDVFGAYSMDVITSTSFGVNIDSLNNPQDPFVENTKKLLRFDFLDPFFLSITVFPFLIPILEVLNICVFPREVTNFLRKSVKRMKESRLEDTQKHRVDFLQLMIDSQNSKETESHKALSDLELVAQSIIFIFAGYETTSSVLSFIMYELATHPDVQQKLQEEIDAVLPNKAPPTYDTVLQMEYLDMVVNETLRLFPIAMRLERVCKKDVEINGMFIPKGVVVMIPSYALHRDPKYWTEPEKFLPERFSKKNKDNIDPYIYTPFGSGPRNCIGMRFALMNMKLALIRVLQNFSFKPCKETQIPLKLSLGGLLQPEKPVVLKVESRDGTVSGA
Method in brief: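 Using 20nM recombinant human CYP3A4 in potassium phosphate (200mM), substrate Luciferin-PPXE at 25uM, luminescent luciferin detection followed a 60-min RT NADPH reaction; data scaled to 57 uM ketoconazole.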

[8] = Primary qHTS for small molecule stabilizers of the endoplasmic reticulum resident proteome: Secreted ER Calcium Modulated Protein (SERCaMP) assay (AID 1508630; active = well fitted curve in the direction sought with a large enough effect; an effect the other way counts as inactive or inconclusive; also: % is scaled to controls: 0 for no effect and ±100 for the full control effect); settings: SH-SY5Y GLuc-SERCaMP (Gaussia luciferase released on ER calcium loss) secretion, thapsigargin, luminescence; series mostly up to 38.4 µM
Method in brief: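 The SH-SY5Y reporter protocol was run at 3 concentrations up to 38.3 uM (primary) or 11 concentrations (follow-up): 16 h compound, 100 nM thapsigargin for 4 h, then extracellular luciferase luminescence.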

[9] = biological target: Glucocorticoid receptor (Homo sapiens) (UniProt P04150); experiment: GR-GFP Redistribution (AID 450;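 active = compounds whose dose series gives a full or clear partial fitted curve of increased nuclear translocation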; also: potency is read from the fitted curve at half-maximal effect); settings: U2OS GR-GFP nuclear translocation, laser cytometry, 2 h
[10] = biological target: Mitogen-activated protein kinase 10 (Mus musculus) (UniProt Q61831); experiment: JNK3 AlphaScreen Assay (AID 530); settings: JNK3 lysate, c-Jun phosphorylation; series mostly up to 57.1 µM;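 also: kinase came from lysate of stimulated human HepG2 cells; signal reports phosphorylation of biotinylated GST-cJun 1-79 at Ser73 with 10 µM ATP; % is scaled to controls: 0 for no effect and ±100 for the full control effect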
Method in brief: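 HepG2 lysate (IL-1b/TNFa pre-activated) + biotin-GST-cJun 1-79 + anti-pSer73 cJun; cpd titration, 15 min RT; ATP 10 uM start; Tris pH 7.6, MgCl2, DTT, vanadate; beads in EDTA buffer; AlphaScreen.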

[11] = biological target: Cytochrome P450 3A4 (Homo sapiens) (UniProt P08684); experiment: qHTS Assay for Inhibitors and Substrates of Cytochrome P450 3A4 (AID 884; active = well fitted curve in the direction sought with a large enough effect; an effect the other way counts as inactive or inconclusive; also: potency is read from the fitted curve at half-maximal effect; nearly all actives have a fitted effect of over 50% in size); settings: recombinant CYP3A4, Luciferin-PPXE luminescence; series mostly up to 57.1 µM
Method in brief: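 Luminescent readout of luciferin produced by CYP3A4 (20 nM) dealkylation of Luciferin-PPXE, 25 uM (its KM). NADPH-driven reaction ran 60 min at RT after 10 min compound preincubation; data scaled to 57 uM ketoconazole as 100% inhibition.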

[12] = qHTS Assay for Identification of Small Molecule Agonists for Hypoxia Response Element Signaling Pathway (AID 914; active = well fitted activation curve with a large enough effect in the signal ratio, with a control signal flat, not every such curve was filed as active; the % refers to the signal ratio; also: potency is read from the fitted curve at half-maximal effect); settings: ME-180 HRE-bla reporter, beta-lactamase ratio, CoCl2, 17 h; activation: stronger effect = higher value
Method in brief: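 HRE-bla ME-180 assay for agonist-like enhancement of an EC50 CoCl2 stimulus: 17 h at 37 degrees Celsius, CCF4 for 2.5 h, ratiometric 460/530 nm signal converted to %Activity and fitted to AC50.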

[13] = Stat Signaling Pathway (AID 446); settings: ME-180 (cervical carcinoma) SIE beta-lactamase reporter, IL-6 stimulated, 5 h; at 7.69 µM (top of the series) unless noted
Method in brief: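 Overnight-plated ME-180 cells bearing a STAT Inducible Element beta-lactamase reporter; 5 h co-exposure to compound and 40 pM IL-6; values normalized to 300 pM IL-6 and 125 nM JAK inhibitor controls.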

[14] = biological target: Cytochrome P450 2C9 (Homo sapiens) (UniProt P11712); experiment: qHTS Assay for Inhibitors and Substrates of Cytochrome P450 2C9 (AID 883; active = well fitted curve in the direction sought with a large enough effect; an effect the other way counts as inactive or inconclusive; also: nearly all actives have a fitted effect of over 60% in size; also: potency is read from the fitted curve at half-maximal effect); settings: recombinant CYP2C9, luciferin-H luminescence, 60 min; series mostly up to 57.1 µM
Chain of Cytochrome P450 2C9 (Homo sapiens) (P11712 whole entry, looked up): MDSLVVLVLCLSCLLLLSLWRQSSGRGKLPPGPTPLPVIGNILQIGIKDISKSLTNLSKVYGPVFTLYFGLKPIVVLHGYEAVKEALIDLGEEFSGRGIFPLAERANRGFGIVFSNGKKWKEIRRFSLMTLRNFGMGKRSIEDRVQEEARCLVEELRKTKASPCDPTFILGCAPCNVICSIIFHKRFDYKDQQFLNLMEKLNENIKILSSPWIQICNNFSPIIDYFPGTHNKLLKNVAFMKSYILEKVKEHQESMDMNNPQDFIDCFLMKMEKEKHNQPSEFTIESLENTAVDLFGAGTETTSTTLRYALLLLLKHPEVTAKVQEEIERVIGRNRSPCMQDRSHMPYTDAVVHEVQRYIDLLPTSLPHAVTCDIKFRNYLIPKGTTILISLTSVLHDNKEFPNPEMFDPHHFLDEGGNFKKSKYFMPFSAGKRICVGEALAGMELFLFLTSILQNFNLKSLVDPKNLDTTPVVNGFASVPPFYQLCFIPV
Method in brief: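 Signal: luciferase luminescence reporting luciferin produced by CYP2C9. Conditions: 10nM enzyme, Luciferin-H 100uM at KM, 25mM KPO4, 37C, 60 min NADPH-driven reaction. Reference: 57uM sulphaphenazole as 100% inhibition.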

[15] = biological target: Cytochrome P450 2D6 (Homo sapiens) (UniProt P10635); experiment: qHTS Assay for Inhibitors and Substrates of Cytochrome P450 2D6 (AID 891; active = well fitted curve in the direction sought with a large enough effect; an effect the other way counts as inactive or inconclusive;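 also: luciferin methyl ether substrate demethylated by CYP2D6 with NADPH regeneration; % is scaled to controls: 0 for no effect and ±100 for the full control effect; nearly all actives have a fitted effect of over 60% in size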); settings: recombinant CYP2D6, luciferin-ME EGE luminescence; series mostly up to 57.1 µM
Chain of Cytochrome P450 2D6 (Homo sapiens) (P10635 whole entry, looked up): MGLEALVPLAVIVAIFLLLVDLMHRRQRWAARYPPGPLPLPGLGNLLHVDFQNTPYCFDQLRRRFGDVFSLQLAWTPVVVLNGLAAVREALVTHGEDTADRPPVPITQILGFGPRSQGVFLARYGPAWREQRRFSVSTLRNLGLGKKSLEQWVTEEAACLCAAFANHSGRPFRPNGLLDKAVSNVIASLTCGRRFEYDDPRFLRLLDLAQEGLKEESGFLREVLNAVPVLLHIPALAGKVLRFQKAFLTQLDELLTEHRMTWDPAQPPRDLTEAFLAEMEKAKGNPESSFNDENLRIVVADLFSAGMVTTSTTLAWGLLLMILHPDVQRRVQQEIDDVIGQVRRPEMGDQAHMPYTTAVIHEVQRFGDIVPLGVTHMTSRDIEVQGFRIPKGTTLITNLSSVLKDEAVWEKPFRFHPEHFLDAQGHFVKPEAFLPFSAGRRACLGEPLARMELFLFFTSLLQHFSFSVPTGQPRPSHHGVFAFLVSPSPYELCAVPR
Method in brief: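 Luminescent read-out of luciferin formed by 5 nM human CYP2D6 demethylating 30 uM Luciferin-ME EGE (Km level) over 60 min at room temperature after NADPH regeneration addition. Data normalized to full inhibition by 1.43 uM quinidine.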

[16] = biological target: Cytochrome P450 2C19 (Homo sapiens) (UniProt P33261); experiment: qHTS Assay for Inhibitors and Substrates of Cytochrome P450 2C19 (AID 899; active = well fitted curve in the direction sought with a large enough effect; an effect the other way counts as inactive or inconclusive; also: % is scaled to controls: 0 for no effect and ±100 for the full control effect; nearly all actives have a fitted effect of over 60% in size); settings: recombinant CYP2C19, luciferin-H EGE luminescence; series mostly up to 57.1 µM
Chain of Cytochrome P450 2C19 (Homo sapiens) (P33261 whole entry, looked up): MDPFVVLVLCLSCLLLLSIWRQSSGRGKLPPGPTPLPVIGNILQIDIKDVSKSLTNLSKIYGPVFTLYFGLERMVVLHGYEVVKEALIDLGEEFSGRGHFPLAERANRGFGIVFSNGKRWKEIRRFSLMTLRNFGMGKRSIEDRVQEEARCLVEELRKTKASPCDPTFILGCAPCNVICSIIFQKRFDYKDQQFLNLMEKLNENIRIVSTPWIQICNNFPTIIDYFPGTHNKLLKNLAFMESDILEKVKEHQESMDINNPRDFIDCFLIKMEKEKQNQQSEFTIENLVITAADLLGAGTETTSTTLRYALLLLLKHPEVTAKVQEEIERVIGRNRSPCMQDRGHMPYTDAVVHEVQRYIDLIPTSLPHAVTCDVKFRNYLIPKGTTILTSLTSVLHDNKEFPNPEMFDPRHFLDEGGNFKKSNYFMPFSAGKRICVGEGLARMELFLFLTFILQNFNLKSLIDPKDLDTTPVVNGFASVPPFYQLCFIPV
Method in brief: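 Signal comes from luciferase acting on luciferin released by CYP2C19-mediated hydroxylation of Luciferin-H EGE, 10uM (KM). Assay mix: 5nM enzyme, 50mM KPO4; 60 min at 37C with NADPH regeneration. Data normalized against 57uM ketoconazole.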

O=C(c1cnccn1)N1CCC2(CC1)CN(c1cccc(-c3ccccc3)c1)C2
inactive: Potency [1] > 11.4 µM | activity change, negative = inhibition [2] -8.05% | activity change, negative = inhibition [4] -5.73% | Potency [5] > 46 µM | Potency [6] | Potency [7] | outcome [8]
active: Potency [3] 15.8 µM

COc1ccc(Oc2ncc3nc(-c4cccs4)c(=O)n(-c4ccccc4)c3n2)cc1
active: Potency [3] 3.16 µM | Potency [11] 2.51 µM | Potency [12] 2.51 µM
inactive: Potency [1] > 11.4 µM | activity change, negative = inhibition [2] 21.1% | activity change, negative = inhibition [4] 8.33% | Potency [9] > 9.22 µM | Potency [5] > 46 µM | Potency [10] | Potency [6] | Potency [7] | outcome [8]

O=C(c1ccco1)N1CCC2(CCCN(c3ccncc3)C2)CC1
inactive: Potency [1] > 11.4 µM | activity change, negative = inhibition [2] -2.46% | Potency [3] | activity, negative = inhibition [13] 3.15% | Potency [5] > 46 µM | Potency [10] | Potency [6] | Potency [14] | Potency [15] | Potency [16] | outcome [8]

Cn1cccc1C(=O)N1CCC2(CCCN(c3ccc(-c4ccccc4)cc3)C2)CC1
active: Potency [3] 15.8 µM
inactive: Potency [1] > 11.4 µM | activity change, negative = inhibition [2] 15.7% | activity change, negative = inhibition [4] -14.9% | activity, negative = inhibition [13] 3.39% | Potency [5] > 46 µM | Potency [6] | outcome [8]

COc1ccc(C(=O)N2CCC3(CCCN(c4ncccn4)C3)CC2)cc1
active: Potency [3] 20 µM
inactive: Potency [1] > 11.4 µM | activity change, negative = inhibition [2] 0.224% | activity change, negative = inhibition [4] 13.8% | Potency [5] > 46 µM | Potency [10] | Potency [6] | Potency [7] | outcome [8]

Cn1cccc1C(=O)N1CCC2(CC1)CCN(c1ccccn1)CC2
active: Potency [3] 15.8 µM
inactive: Potency [1] > 11.4 µM | activity change, negative = inhibition [2] -0.389% | activity, negative = inhibition [13] -4.58% | Potency [5] > 46 µM | Potency [10] | Potency [6] | outcome [8]

O=C(c1csnn1)N1CCC[C@@]2(CCN(c3ccncc3)C2)C1
inactive: Potency [1] > 11.4 µM | activity change, negative = inhibition [2] 13.9% | Potency [3] | activity, negative = inhibition [13] 8.6% | Potency [5] > 46 µM | Potency [10] | Potency [6] | outcome [8]

N#Cc1cccc(-c2nc3cnc(N4CCNCC4)nc3n(C3CC3)c2=O)c1
active: Potency [3] 5.01 µM | Potency [14] 0.631 µM
inactive: Potency [1] > 11.4 µM | activity change, negative = inhibition [2] 13.2% | activity change, negative = inhibition [4] 26.2% | Potency [9] > 9.22 µM | Potency [5] > 46 µM | Potency [10] | Potency [6] | Potency [7] | outcome [8]
